Screens deposited in PubChem by National Center for Advancing Translational Sciences (NCATS).
Shown are actives, neighbours in structure and some others; about 2.7% of the full set was active somewhere.
12-LOX inh = ALOX12 (human) lipoxygenase inhibition; P18054; purified 12hLO, xylenol orange hydroperoxide absorbance; Potency, µM (doses to about 108 µM), inactives show top-dose activity change, negative = inhibition, most hits filed as inhibitors; 580,000 compounds, 1.1% hits; also: potency is read from the fitted curve at half-maximal effect; % is scaled to controls: 0 for no effect and ±100 for the full control effect
Target sequence (P18054 whole entry, looked up): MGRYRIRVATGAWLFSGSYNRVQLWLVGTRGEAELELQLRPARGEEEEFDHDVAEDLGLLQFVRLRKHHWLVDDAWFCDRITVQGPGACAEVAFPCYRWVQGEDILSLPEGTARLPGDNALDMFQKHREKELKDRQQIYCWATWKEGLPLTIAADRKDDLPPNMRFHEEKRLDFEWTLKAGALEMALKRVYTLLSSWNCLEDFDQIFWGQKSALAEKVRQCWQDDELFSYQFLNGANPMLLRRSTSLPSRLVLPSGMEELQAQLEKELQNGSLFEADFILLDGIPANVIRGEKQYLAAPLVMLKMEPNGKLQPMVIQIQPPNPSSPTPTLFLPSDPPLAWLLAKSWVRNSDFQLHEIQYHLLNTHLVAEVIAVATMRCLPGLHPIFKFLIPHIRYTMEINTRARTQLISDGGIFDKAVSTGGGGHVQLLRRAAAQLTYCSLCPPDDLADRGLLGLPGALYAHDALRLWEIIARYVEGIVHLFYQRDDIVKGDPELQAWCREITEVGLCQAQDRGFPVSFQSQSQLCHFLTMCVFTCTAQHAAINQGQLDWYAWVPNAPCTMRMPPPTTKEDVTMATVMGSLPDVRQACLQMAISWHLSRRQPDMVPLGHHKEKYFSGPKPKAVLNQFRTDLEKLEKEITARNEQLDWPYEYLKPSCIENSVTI
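Hydroperoxide product was detected by ferrous iron/xylenol orange as the 573 to 405 nm absorbance ratio. Arachidonic acid at 40 uM (final) was turned over for 30 min at room temperature by 150 nM human 12hLO, pH 7.0 Hepes buffer, after 15 min compound preincubation.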
mIDH1 inhibitor = inhibitors of human mutant IDH1 R132H; O75874; IDH1-R132H enzyme, NADPH consumption, diaphorase/resazurin fluorescence; Potency, µM (series often up to 76.6 µM), for the others: top-dose activity change, negative = inhibition, hits mostly inhibitors; 390,000 compounds, 0.093% hits; AID 602179; also: potency is read from the fitted curve at half-maximal effect; % is scaled to controls: 0 for no effect and ±100 for the full control effect; nearly all actives have a fitted effect of over 65% in size
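IDH1-R132H (0.5 ug/mL dispensed) in pH 7.5 Tris buffer was preincubated 30 min with compound, then given a substrate mix of 0.016 mM NADPH and 2 mM alpha-KG for 80 min at room temperature; remaining NADPH was read by diaphorase/resazurin fluorescence.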
LDHA block = inhibitors of human lactate dehydrogenase A. P00338. purified LDHA, NADH/diaphorase-resazurin fluorescence; active compounds read low. activity change, % (values are at about 110 or 230 µM). 480,000 compounds, 0.15% hits. AID 1347041; in the data active = activity change below about -30%; inconclusive = mostly about -25% to -30%;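 also: plate controls were DMSO wells for no effect and wells without enzyme for full effect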
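Human LDH5 at 2 nM final in Tris HCl pH 7.4 with 0.06 mM NADH and 0.2 mM pyruvate, reacted 5 minutes at room temperature. Remaining NADH coupled via diaphorase/resazurin; resorufin fluorescence read at 0 and 20 minutes, normalized to enzyme-free and DMSO wells.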
Nrf2 inh = blocks Nrf2 signaling; A549 ARE-Fluc reporter, luciferase luminescence, 18-24 h; Potency, µM (series often up to 46 µM), for the others: at the highest dose activity change, negative = inhibition, usual class: inhibitors; 360,000 compounds, 2.1% hits; AID 504444; also: potency is read from the fitted curve at half-maximal effect; % is scaled to controls: 0 for no effect and ±100 for the full control effect; nearly all actives have a fitted effect of over 60% in size
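In this cell-based qHTS, ARE-driven firefly luciferase in A549 cells reports Nrf2 activity; the luminescent signal after BugLite lysis is the measured value, with a prior CellTiter-Fluor read for cell health.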
A549 viability = counter-screen for Nrf2 inhibitors: cytotoxicity in A549 cells. Potency, µM (highest dose often 46 µM), inactives show at the top dose activity change, negative = cytotoxicity, hits mostly inhibitors. AID 504648. A549 ARE-Fluc cells, CellTiter-Fluor viability, 18-24 h. 390,000 compounds, 0.16% hits; also: potency is read from the fitted curve at half-maximal effect; % is scaled to controls: 0 for no effect and ±100 for the full control effect
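A549 ARE_Fluc cells in 5% FBS OPTI-MEM were exposed to compounds in concentration-response for 18-24 h at 37 deg C. Viability was read by CellTiter-Fluor fluorescence (Ex 405/Em 525) after 30 min, before the luciferase read.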
Nrf2 ARE act = Nrf2 pathway activation; 410,000 compounds, 0.31% hits; Potency, µM (doses to about 46.1 µM), for the others: top-dose activation, most hits filed as activators; AREc32 ARE-luciferase reporter (MCF7-derived line), luminescence, 24 h; AID 624171; also: potency is read from the fitted curve at half-maximal effect; % of control where 0% means no effect; nearly all actives have a fitted effect of over 65% in size
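AREc32 cells carrying an ARE-driven firefly luciferase reporter were seeded at 1000 cells/well in OPTI-MEM with 5% FBS, then exposed to compound for 24 hr at 37 deg C. Luminescence was read with Steady-Glo after 30 min at RT.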
The depositor's hits bear a star; ? = inconclusive; . = not tested or not shown; [ ] = dose if it differs, or a comment. Unless noted, calls follow the shape of the dose curve; as a rule, active = well fitted curve in the direction sought with a large enough effect; inconclusive = small, poorly fitted or top-dose-only effect, or another doubt; inactive = no such curve, though single readings can be large; an effect the other way counts as inactive or inconclusive.

SMILES	12-LOX inh	mIDH1 inhibitor	LDHA block	Nrf2 inh	A549 viability	Nrf2 ARE act
CCOC(=O)c1c(C)oc2nc(C)nc(N3CCN(c4cccc(C(F)(F)F)c4)CC3)c12	-10%	1%	1	?	-2%	4%
CC(C)NC(=S)N/N=C/C1=CCC2CC1C2(C)C (stereo not given)	35µM*	1%	-3	-14%	?	0%
CC1=Nc2cc(C(=O)NC3CCCCC3)ccc2Sc2ccc(Cl)cc21	-18%	-14%	-13	.	-12%	1%
CCN(CC)C(=O)N1CCOC(c2ccc3cc(OC)ccc3c2)C1 (stereo not given)	41%	.	.	.	.	.
Nc1cc(=O)[nH]c(SCC(=O)N2N=C(c3ccc(Cl)cc3)CC2c2ccco2)n1 (stereo not given)	40µM*	2%	-4	14%	-1%	6%
Cc1cccc(C(=O)Nc2sc3c(c2C(=O)O)CCC3)c1	-4%	30%	-5	?	?	0%
O=C(CN1CCCCC1)Nc1cc(Cl)ccc1Oc1ccccc1	-3%	1%	-4	?	-5%	-1%
Cc1nc2ccccc2n1Cc1ccccc1	19%	5%	-4	21µM*	1%	0%
COc1ccc(CN2CCN(Cc3ccco3)CC2)cc1OC	-24%	12%	-34*	-5%	-3%	-1%
COc1cc(C(C)=O)ccc1OCC(O)Cn1nc(C)c(Br)c1C (stereo not given)	4.5µM*	7%	-10	-9%	1%	-1%[9.22 µM]
C[S+](=O)([O-])Nc1cccc(-c2cc(-c3cccnc3)c3cncn3c2)c1	42%[176 µM]	.	.	.	.	.
CCCCCCCCCCn1ccc(=N)cc1	-6%	1%	-5	15µM*	-28%	2%
Cc1cccc(NC(=S)NN=C2CCCC2)c1C	28µM*	.	0	.	.	.
COc1ccccc1-c1cc(C(F)(F)F)nc(S(=O)(=O)CCCC(=O)Nc2ccccc2F)n1	-13%	-3%	4	-6%[9.27 µM]	0%	-7%
COc1ccc(CNC(=O)c2cc(-c3ccc(OC)cc3)nc3ccccc23)cc1	?	.	-3	.	.	.
COc1ccc(-c2cc(-c3nc4ccccn4c3NCc3ccccc3)ccc2OC)cc1	-18%	6%[38.3 µM]	-1	15µM*	?	-4%
Cc1ccsc1C=Nc1ccc(-c2ccc(N=Cc3sccc3C)cc2)cc1	-16%	.	-6	.	.	.
CC(CC1OCC(CN2CCCCC2)O1)CC(C)(C)C (stereo not given)	-15%	.	6	.	.	.
CC1(C)CC(=O)C2=C(C1)OC1=C(C(=O)CC(C)(C)C1)C2c1ccc(O)cc1O	?	-1%	3	.	18µM*	-3%
COc1ccc(C(=O)N2CCCC3(C2)NC(=O)N(Cc2cccc(Cl)c2)C3=O)cc1 (stereo not given)	0%	.	.	.	.	.
O=C(COc1ccc(Cl)cc1)c1ccc(O)cc1O	4%	-4%	3	7.3µM*	-15%	3%
C/C(=N\NC(=S)Nc1ccc(C)c(C)c1)c1ccc(N2CCOCC2)cc1	35µM*	17%	2	-26%	-2%	5%
Cc1ccc(-n2nc3ccc(N)cc3n2)cc1Cl	0%	0%	22	?	0%	0%
Cc1ccccc1-c1nnc2sc(NC(=O)c3ccc(F)cc3)nn12	32µM*	.	1	.	.	.
COc1ccc(NC(=O)CCc2ncc(-c3ccccc3)o2)c(OC)c1	-1%	.	-21	.	.	.
SMILES	12-LOX inh	mIDH1 inhibitor	LDHA block	Nrf2 inh	A549 viability	Nrf2 ARE act
O=S(=O)(NC[C@H]1Cn2c(-c3ccc(F)cc3)cnc2CO1)c1ccc(Cl)cc1	50µM*	.	.	.	.	.
O=C(O)c1ccccc1NS(=O)(=O)c1ccc(NNC(=S)Nc2ccc(OC(F)F)cc2)c([N+](=O)[O-])c1	3.5µM*	-13%	-9	?	?	-1%
CCN(CC)CCC=C(c1cccs1)c1cccs1	50µM*	9%	-10	3%	7%	0%
CC(C)C(C)(C#N)NC(=O)CN1CCCC1 (stereo not given)	11%	.	2	.	.	.
CN1/C(=C\C=C2/SC(=S)N(CC(=O)O)C2=O)C(C)(C)c2ccccc21	-15%	-3%	15	4.1µM*	9.2µM*	1%
CCN1CCN(c2ccc(Nc3ccnc4ccccc34)cc2)CC1	?	-6%	0	12%	6.5µM*	0%
Cc1ccccc1CC(=O)N1CCC2(CC1)NC(=O)N(c1ccccc1)N2	1.3µM*	.	.	.	.	.
Cc1ccc2c(=O)cc(C(=O)Nc3nc4ccc(F)cc4s3)oc2c1C	-83%	.	-1	.	.	.
Cc1ccc(NC(=O)C2CCCN(S(=O)(=O)c3ccc4c(c3)CCCC(=O)N4)C2)cc1N(C)C (stereo not given)	0%	1%	5	16µM*	1%	0%
O=C(O)c1cccc(I)c1	-32%	.	5	.	.	.
O=C(Nc1ccncc1)C1CCN(S(=O)(=O)c2cccc(C(F)(F)F)c2)CC1	?	-13%	0	16µM*	-4%	0%
CCOc1cc(C(=S)N2CCOCC2)ccc1OS(=O)(=O)c1ccc(OC)cc1	146%	-4%	-2	?	-2%	0%
OCCN=c1cc(-c2ccccc2)oc2ccc(Cl)cc12	.	16%	-5	-29%	-10%	?
Clc1cccc(-c2nnc(SCc3nc4ccccc4[nH]3)n2Cc2ccco2)c1	?	-1%	-13	-20%	-17%	3%
Cc1cccc(-c2nnc3sc(NC(=O)c4cccc(F)c4)nn23)c1	?	.	0	.	.	.
N#C/C(=C\c1ccc(OC(F)F)cc1)C(=O)N1CCCCC1	7%	3%	-1	10%	-1%	6%
CSc1nn(Cc2cccc(F)c2)c(N(C(C)=O)C(C)=O)c1S(=O)(=O)c1ccccc1	-19%	0%	-32*	-12%	-12%	0%
CC1CCC2(CC1)NC(=O)N(Cc1cccc(C(F)(F)F)c1)C2=O (stereo not given)	4%	14%	7	18µM*	-1%	7%
COc1cc2c(cc1OC)CN(C(=O)/C=C/c1ccccc1[N+](=O)[O-])CC2	?	3%	3	?	-2%	7%
O=C(CCc1ncc(-c2ccc(F)cc2)o1)NCc1ccccc1Cl	-16%	.	4	.	.	.
CC1CN(S(=O)(=O)c2cccc(C(=O)Nc3ccccc3N3CCOCC3)c2)CC(C)O1 (stereo not given)	2%	11%	0	?	0%	0%
O=C(c1ccc2c(c1)OCO2)N1CCN(c2ccc(C(F)(F)F)cn2)CC1	0%	3%	-2	12µM*	0%	5%
CCC(=O)Nc1ccc2oc(-c3ccncc3)nc2c1	7%	.	16	.	.	.
OC1(CN2CCCCC2)CCN(c2cccc(C(F)(F)F)n2)C1 (stereo not given)	40%	.	.	.	.	.
CN(C(=O)COC(=O)c1cc2ccccc2cc1O)c1c(N)n(Cc2ccccc2)c(=O)[nH]c1=O	?	-1%	7	1%	0%	1%
CCCC[n+]1c2ccccc2cc2ccccc21	8.9µM*	0%	3	-28%	7%	3%
